Screening data (PubChem BioAssay)
Marburg entry inh: Marburg virus entry inhibition | 1.8% of 300,000 active | AID 540276 | Potency, µM (doses to about 37.8 µM), for the others: at the top dose activity change, negative = inhibition, most hits filed as inhibitors | Marburg virus pseudotyped entry inhibition, cell reporter; calls by dose curve; tested in HEK293 cells; note: potency is the fitted concentration of half-maximal effect; % is set by controls: 0 for no effect and ±100 for the full control effect
Shiga inhibitor: inhibitors of Shiga toxin in Vero cells; 9.2% of 290,000 active; inhibition, % at 38.7 µM; Vero cells, Shiga toxin protein synthesis inhibition reporter; in the data active = inhibition mostly above about 28%, no sharp cut-off; inactive = mostly below about 43%; note: 0% is about no effect
CHX counter: counter-screen for Shiga toxin inhibitors: cycloheximide protein synthesis inhibition. cell reporter, cycloheximide protein synthesis inhibition counterscreen. max response, %. 12% of 300,000 active; in the data active = max response mostly above about 13%, no sharp cut-off; inactive = mostly below about 14%; note: read at 38.3 µM for the half of the compounds with a filed dose; 0% is about no effect
Lassa entry inh: inhibitors of Lassa virus binding or cell entry | Lassa virus pseudotype entry inhibition, cell reporter | Potency, µM (series often up to 37.9 µM), for the others: at the top dose activity change, negative = inhibition, hits mostly inhibitors | 1.2% of 300,000 active; calls by dose curve; tested in HEK293 cells; note: potency is the fitted concentration of half-maximal effect; % is set by controls: 0 for no effect and ±100 for the full control effect; nearly all actives have a fitted effect of over 50% in size
* hit, by the source's call; [ ] = remark or other dose. Most compounds without a hit are left out; they make up all but 12% or so of the library.

For Cc1ccc(C[C@H](C(=O)O)N2C(=O)c3ccc(C(=O)O)cc3C2=O)c(C)c1 the results were Shiga inhibitor 8 and CHX counter -1.
For Nc1nccc(-c2c(-c3ccc(F)cc3)ncn2C2CCNCC2)n1 the results were Shiga inhibitor -6, CHX counter 4 and Lassa entry inh inconclusive.
Screening C=CCNC(=O)c1ccc(NC(=O)C2=CSCCO2)cc1 returned Shiga inhibitor 30 and CHX counter 23*.
For Cc1ccc(SCCc2cc[n+](CC(=O)c3ccccc3)cc2)cc1 the results were Marburg entry inh 11%[46.1 µM], Shiga inhibitor 125*, CHX counter 51* and Lassa entry inh 8%.
For Oc1ccc(Nc2nc(-c3cccnc3)cs2)cc1 the results were Marburg entry inh inconclusive, CHX counter 38* and Lassa entry inh inconclusive.
`O=C(CCS(=O)(=O)c1ccccc1)NC12CC3CC(CC(C3)C1)C2` gave Marburg entry inh inconclusive, Shiga inhibitor 48, CHX counter 25* and Lassa entry inh inconclusive.
O=C(CSCc1ccccn1)Nc1ccccc1 was read as Marburg entry inh inconclusive, Shiga inhibitor 38*, CHX counter 22* and Lassa entry inh -2%.
Screening O=S(=O)(NCc1ccccc1)NCc1cccc(C(F)(F)F)c1 returned Marburg entry inh inconclusive, Shiga inhibitor -5, CHX counter -1 and Lassa entry inh -3%[46.1 µM].
O=C(NNc1ccccc1[N+](=O)[O-])Nc1ccccc1 was read as Marburg entry inh 4%, Shiga inhibitor -5, CHX counter 15 and Lassa entry inh -18%.
`Cc1ccnc(NC(=O)CCS(=O)(=O)c2ccccc2)c1` gave Marburg entry inh 14%[46.1 µM], Shiga inhibitor 36, CHX counter 18* and Lassa entry inh 3%.
Screening CC1CCCN(c2ccc([N+](=O)[O-])cc2C(=O)c2ccccc2)C1 (centres undefined) returned Marburg entry inh inconclusive, Shiga inhibitor -12, CHX counter 1 and Lassa entry inh inconclusive.
`CCN(c1ccccc1)S(=O)(=O)c1cc(Br)cc2c1N(C(=O)C1CC1)CC2` gave Marburg entry inh 4%[46.1 µM] and Lassa entry inh 22%[46.1 µM].
Cc1ccc(-c2cnn(-c3ccccc3)c2N)cc1 was read as Shiga inhibitor 41* and CHX counter 32*.
Screening CCCCCCCn1c2c(c(=N)c3c1CCC3)CCCC2 returned Marburg entry inh inconclusive, Shiga inhibitor -2, CHX counter -2 and Lassa entry inh inconclusive.
Screening CCOC(=O)/C(C#N)=C\c1ccc(OCC(=O)Nc2ccc(C)cc2C)c(OC)c1 returned Marburg entry inh -1%, Shiga inhibitor -7, CHX counter 3 and Lassa entry inh -6%.
For O=C(Cn1c(=O)sc2ccccc21)NCc1ccccn1 the results were Shiga inhibitor 54* and CHX counter 18*.
Screening Cc1ccc(F)cc1NC(=O)CCc1c(C)nn(-c2ccc(N3CCCCC3)nn2)c1C returned Shiga inhibitor 24, CHX counter 31* and Lassa entry inh -5%[46.1 µM].
Nc1ccc(N2CCN(CCCCN3C(=O)C4CCCN4C3=O)CC2)cc1 (centres undefined) was read as Marburg entry inh 3.2µM*, Shiga inhibitor -11, CHX counter -2 and Lassa entry inh 14%.
Screening CCOC(=O)COc1ccc2cc(C(=O)OCC)c(=O)oc2c1 returned Marburg entry inh -3%, Shiga inhibitor 27, CHX counter -4 and Lassa entry inh -12%.
Screening O=C(/C(=N/N=C/c1ccc(O)c(O)c1O)c1ccccc1)c1ccccc1 returned Marburg entry inh inconclusive, Shiga inhibitor 12, CHX counter 6 and Lassa entry inh 8.9µM*.
Screening COc1ccc(C2CC(c3ccccc3)=NN2C(=O)CSc2ncccn2)cc1 (centres undefined) returned Marburg entry inh -1%, Shiga inhibitor 8, CHX counter -3 and Lassa entry inh inconclusive.
`COc1ccc(/C=N/n2c(SC)nnc2-c2ccccc2)c(OC)c1OC` gave Marburg entry inh 5µM*, Shiga inhibitor -5, CHX counter 5 and Lassa entry inh 3.5µM*.
For O=C(Nc1cc2c(oc1=O)CCCC2=O)c1ccccc1 the results were Marburg entry inh 18%, Shiga inhibitor 17*, CHX counter 33* and Lassa entry inh 21%.
O=C(Nc1ccc2nc(SCC(=O)N3CCc4ccccc43)sc2c1)c1ccc(F)cc1 was read as Marburg entry inh 2%[46.1 µM] and Lassa entry inh -2%[46.1 µM].
For Cc1c(-c2ccc(Cl)cc2)oc(=O)c2c(N)n(-c3ccccc3)nc12 the results were Marburg entry inh 5%, Shiga inhibitor 17, CHX counter 24* and Lassa entry inh -27%.
N/C(Cc1ccc(Cl)cc1Cl)=N\OC(=O)Cc1cccs1 was read as Marburg entry inh 17%, Shiga inhibitor 51*, CHX counter 36* and Lassa entry inh inconclusive.
For O=C(Nc1ccc2c(c1)OCO2)c1cc(-c2cccnc2)nc2ccccc12 the results were Marburg entry inh -12%[46.1 µM], Shiga inhibitor 71, CHX counter 16* and Lassa entry inh -9%[46.1 µM].
`O=C1c2ccccc2C(=O)c2cc(S(=O)(=O)Nc3cccc4cccnc34)ccc21` gave Shiga inhibitor 17 and CHX counter 7.
Cc1ccc(NC(=O)CN(C)C(=O)c2cccc(-n3cccc3)c2)cc1 was read as Marburg entry inh -24% and Lassa entry inh 8%.
CCN1CCN(Cc2coc3ccc(C)cc3c2=O)CC1 was read as Marburg entry inh inconclusive, Shiga inhibitor 38*, CHX counter 27* and Lassa entry inh 0%.
For O=C(N/N=C/c1cccnc1)c1cccc(Cl)c1 the results were Marburg entry inh 1%[46.1 µM], Shiga inhibitor 33*, CHX counter 28* and Lassa entry inh 23%[46.1 µM].
Screening O=C1[C@H]2[C@@H]3[C@@H](O)[C@H](O)CC(=NOCc4ccccc4)[C@H]3CC[C@H]2C(=O)N1C1CCCCC1 returned Marburg entry inh -25%[14.2 µM] and Lassa entry inh inconclusive.
For COCCn1c(SCC(=O)Nc2ccc(OC)c(S(N)(=O)=O)c2)nc2ccccc2c1=O the results were Marburg entry inh 0%[46.1 µM] and Lassa entry inh -11%.
Screening CCc1nn(CC(=O)NC2CC2)c(=O)c2cc3ccccc3n12 returned Marburg entry inh 15%[46.1 µM].
`CC(=O)c1ccc(NC(=S)N2CCCCCC2)cc1` gave Marburg entry inh 10%[46.1 µM], Shiga inhibitor 67*, CHX counter 21* and Lassa entry inh 17%.
For CC(=O)Nc1ccc(C23CC4CC(CC(C4)C2)C3)cc1 the results were Shiga inhibitor 26 and CHX counter 14.
For CCOc1ccc(-n2cnc3sc(C)c(C)c3c2=O)cc1 the results were Marburg entry inh 9%[46.1 µM], Shiga inhibitor -6, CHX counter -2 and Lassa entry inh -6%[46.1 µM].
Screening Cc1ccc2nc(-c3ccc(N4C(=O)CC(N5CCCC(C)C5)C4=O)cc3)sc2c1 (centres undefined) returned Shiga inhibitor 143* and CHX counter 70*.
`Cc1ccc(-c2cc(C(=O)N/N=C\c3cnn(C)c3C)c3ccccc3n2)cc1C` gave Marburg entry inh -24%, Shiga inhibitor 49, CHX counter 9 and Lassa entry inh 11µM*.
For COC(=O)c1ccc(NC(=O)c2cn(-c3cccc(C)n3)cn2)cc1 the results were Marburg entry inh 46%, Shiga inhibitor -3, CHX counter 1 and Lassa entry inh -3%.
